Our source for the inhibition values is PubChem BioAssay AID624255 (Broad Institute, 2012).

The campaign covered roughly 77,000 compounds. About 4,600 (6%) were called active. Another 1% or so got no clear call; they are omitted. For the sample, actives were picked, then their nearest neighbours and some compounds at random. Values without a mark were called inactive.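 Rule for the calls: active = mean inhibition above about 93%, with at least 55% of replicates each passing it (limit read from the data, passing the limit was not always enough); inconclusive = only one of those two conditions holds; inactive = neither condition holds.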

The assay can be described thus: growth inhibition of T. cruzi in host fibroblasts – cell-based, beta-gal Tulahuen parasites, NIH3T3 host, luminescence, primary screen (AID 624255). The note with it: T. cruzi beta-gal in NIH3T3, GalScreen luminescence, 90 h; at 8.34 µM; active compounds read high.
As a reminder, the inhibition is the relative decrease from the control value, in per cent. With `C[C@@H]1CCCCO[C@H](CN(C)C)[C@H](C)CN([C@@H](C)CO)C(=O)c2cc(NC(=O)Cc3ccccc3)ccc2O1`, the inhibition is -33.2%.
The figure for `CO[C@H]1CN(C)C(=O)c2ccc(NC(=O)C3CC3)cc2OC[C@@H](C)N(C(=O)CN2CCOCC2)C[C@H]1C` is -43.7%; for `COc1cccc(NC(=O)C[C@@H]2CC[C@H]3[C@@H](COc4ccc(NC(=O)C5CCOCC5)cc4C(=O)N3C)O2)c1` it is 24.1%.
As for `CC(C)NC(=O)Nc1ccc2c(c1)C(=O)N([C@H](C)CO)C[C@H](C)[C@H](CN(C)C(=O)Nc1ccc(C(F)(F)F)cc1)OCCCC[C@@H](C)O2`, the inhibition is 104% (active).
For `COCC(=O)Nc1ccc2c(c1)[C@@H]1C[C@@H](CC(=O)N3CCN(C)CC3)O[C@H](CO)[C@@H]1O2`, the inhibition was -9.47%.
For `COc1cccc(-c2ccc3n(c2=O)C[C@@H]2[C@@H](CO)[C@H](C(=O)N4CCCCC4)N[C@H]32)c1` the value was 13.4%.
For `CC(C)C#Cc1ccc([C@H]2[C@@H](CO)N3CCCCN(C(=O)Nc4ccccc4)C[C@H]23)cc1`, the inhibition is 49.6%.
For `CC(=O)N(C)C[C@H]1Oc2cc(C#CCN(C)C)ccc2S(=O)(=O)N([C@H](C)CO)C[C@H]1C`, the inhibition is 56.9%.
The figure for `CC(=O)NC[C@H]1[C@H](c2ccc(C3=CCCCC3)cc2)[C@@H](CO)N1C(=O)NC(C)C` is 21.7%; for `O=S(=O)(c1ccc(F)cc1)N1CCCCN2[C@H](CO)[C@@H](c3ccc(C#CC4CCCC4)cc3)[C@H]2C1` it is 88.5%; for `O=C([C@H]1[C@H](CO)[C@H]2Cn3c(ccc(C4=CCCC4)c3=O)[C@@H]1N2C(=O)c1ccncc1)N1CCCCC1` it is 34.7%.
The figure for `COCC(=O)N1CCCCN2[C@H](CO)[C@H](c3ccc(-c4ccc(OC)cc4)cc3)[C@H]2C1` is 46.5%; for `C[C@@H]1CCCCO[C@@H](CN(C)Cc2ccc(C(=O)O)cc2)[C@@H](C)CN([C@@H](C)CO)C(=O)c2cc(NC(=O)Nc3ccc(C(F)(F)F)cc3)ccc2O1` it is 14.7%.
For `CCC(=O)N(C)C[C@H]1[C@H](c2ccc(-c3ccccc3F)cc2)[C@@H](CO)N1C(C)=O` the value was 8.38%.
For the molecule `C/C=C/c1ccc([C@H]2[C@@H](CNC(C)C)N(c3nc(CC)cs3)[C@H]2CO)cc1`, the inhibition was 100% (active).
On to `COc1ccccc1C#Cc1ccc([C@H]2[C@H](CO)N3CCCCN(C(=O)C4CCC4)C[C@@H]23)cc1`, for which the inhibition is 109% (active).
For `O=C(Nc1ccc(F)cc1)N[C@@H]1CC[C@H](CC(=O)N2CCCCC2)O[C@H]1CO`, the inhibition is -3.48%.
In the case of `C[C@@H]1CN([C@H](C)CO)C(=O)c2cccc(NC(=O)c3cnccn3)c2O[C@@H]1CN(C)Cc1ccc(C(=O)Nc2ccccc2N)cc1`, the inhibition is 109% (active).
For `C[C@@H]1CN([C@@H](C)CO)S(=O)(=O)c2ccc(/C=C/c3ccccc3)cc2O[C@H]1CN(C)Cc1ccccc1` the value was 107% (active).
With `COc1ccccc1C#Cc1ccc([C@@H]2[C@@H](CO)N3CCCCN(S(C)(=O)=O)C[C@@H]23)cc1`, the inhibition is 77.3%.
For the molecule `C[C@@H]1CN([C@@H](C)CO)S(=O)(=O)c2ccc(-c3cccc(F)c3)cc2O[C@@H]1CN(C)S(=O)(=O)c1ccccc1`, the inhibition was 117% (active).
For `COc1cccc(-c2cnc3c(c2)C(=O)N([C@H](C)CO)C[C@H](C)[C@H](CN(C)S(=O)(=O)c2cccc(F)c2)O3)c1` the value was 62.3%.
For the molecule `CC(C)NC(=O)N1[C@H](C#N)[C@@H](c2ccc(-c3ccc(F)cc3)cc2)[C@H]1CO`, the inhibition is 34.6%.
The figure for `O=C(c1cccnc1)N1CC[C@@H]2[C@@H](CO)Nc3ccc(-c4ccccc4)cc3[C@@H]21` is 77.8%.
As to `CN(C)CC#Cc1ccc([C@H]2[C@H](CO)N3CCCCN(CC4CC4)C[C@@H]23)cc1`, the inhibition is -75.2%.
Regarding `C[C@@H]1CCCCO[C@@H](CN(C)S(=O)(=O)c2ccc(F)cc2)[C@@H](C)CN([C@@H](C)CO)C(=O)c2cc(NC(=O)Nc3ccc(F)cc3)ccc2O1`, the inhibition is 55.8%.
The figure for `CO[C@@H]1CN(C)C(=O)c2ccc(NC(=O)Nc3c(C)noc3C)cc2OC[C@H](C)N(CC2CC2)C[C@H]1C` is 91.1%; for `CC(C)CC#Cc1cnc2c(c1)C(=O)N([C@H](C)CO)C[C@H](C)[C@H](CN(C)C(=O)Nc1ccccc1F)O2` it is 53.1%; for `C[C@@H]1CN([C@H](C)CO)C(=O)c2cc(NS(=O)(=O)c3cccs3)ccc2O[C@@H](C)CCCCO[C@@H]1CN(C)S(=O)(=O)c1ccc(Cl)cc1` it is 109% (active).
The figure for `CC(=O)N1[C@H](CO)[C@H]2c3ccccc3N(C(=O)c3ccc(F)cc3)C[C@H]21` is 14.7%; for `O=C(CN1CCOCC1)N1CCCCN2[C@@H](CO)[C@H](c3ccc(-c4ccccc4)cc3)[C@@H]2C1` it is 112% (active).
The figure for `CC(C)NC(=O)N(C)C[C@H]1Oc2ncc(C#CC3CCCCC3)cc2C(=O)N([C@H](C)CO)C[C@@H]1C` is 84.2%; for `CCC(=O)N1CC[C@H]2[C@@H]1c1cc(-c3ccc(C#N)cc3)ccc1N(C)[C@H]2CO` it is 58.1%; for `COC(=O)C[C@@H]1CC[C@H]2[C@@H](COC[C@H](O)CN2C(=O)Nc2ccccc2OC)O1` it is -19.2%.
For `CC(C)C#Cc1ccc([C@@H]2[C@@H](C#N)N(C(=O)C3CC3)[C@@H]2CO)cc1`, the inhibition is 68.6%.
Turning to `C[C@H](CO)N1C[C@H](C)[C@@H](CN(C)C(=O)C2CCCCC2)Oc2cc(-c3ccccc3)ccc2S1(=O)=O`, the inhibition was 103% (active).
As for `O=C(Nc1ccc(C(F)(F)F)cc1)N[C@@H]1CC[C@H](CCNC(=O)c2ccccc2F)O[C@H]1CO`, the inhibition was -57%.
The figure for `COc1ccc(CN(C)C[C@@H]2OCCCC[C@H](C)Oc3ccc(NS(=O)(=O)c4cccs4)cc3C(=O)N([C@H](C)CO)C[C@@H]2C)cc1` is 44.9%.
The figure for `C/C=C/c1ccc([C@H]2[C@@H](CNC(=O)NC(C)C)N(C(=O)C3CCC3)[C@H]2CO)cc1` is 7.28%; for `CCCNC(=O)[C@H]1[C@H](CO)[C@H]2Cn3c(ccc(C4=CCCC4)c3=O)[C@H]2N1C(=O)CC` it is 6.67%.
